Growth data for eight compounds are collected here from PubChem BioAssay (NCI).

Compounds without any hit were thinned out: in the full panel of roughly 83,000, 20% have a hit.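 For each line, cells grew in 96-well plates with the test compound present at a single concentration for 48 hours.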 A number with no mark means an inactive call. Activity calls are given as the source filed them. The calls were made as follows: active = growth percent below 10; inactive = the rest.

What all share (assay): NCI-60 one-dose screen, 48 h (100 = growth as untreated, 0 = no growth, -100 = all killed)
One assay has as its system K-562 leukemia. Conditions: 10 µM unless noted.
The test system of another assay is MALME-3M melanoma. Particulars: 10 µM unless noted.
In the next assay the test system is MDA-MB-231 breast. Particulars: 10 µM unless noted.
The subject of the next assay is RXF 393 renal. Particulars: 10 µM unless noted.
Another assay relates to SF-268 CNS. Conditions: 10 µM unless noted.
A further assay concerns SF-295 CNS. Conditions: 10 µM unless noted.
The test system of another assay is SF-539 CNS. Particulars: 10 µM unless noted.
For another assay, the system named is UACC-257 melanoma. Particulars: 10 µM unless noted.
In another assay the test system is M14 melanoma. Conditions: 10 µM unless noted.
Another assay concerns HCT-15 colon. Conditions: 10 µM unless noted.
The subject of a further assay is HT29 colon. Conditions: 10 µM unless noted.
The next assay has as its system SNB-75 CNS. Conditions: 10 µM unless noted.
Another assay relates to SNB-19 CNS. Particulars: 10 µM unless noted.
In a further assay the test system is U251 CNS. Conditions: 10 µM unless noted.
A further assay relates to PC-3 prostate. Conditions: 10 µM unless noted.
Another assay concerns SK-MEL-5 melanoma. Conditions: 10 µM unless noted.
The subject of another assay is UACC-62 melanoma. Particulars: 10 µM unless noted.
In another assay the test system is LOX IMVI melanoma. Conditions: 10 µM unless noted.
A further assay has as its system SK-MEL-28 melanoma. Conditions: 10 µM.
The next assay deals with SK-MEL-2 melanoma. Particulars: 10 µM unless noted.

For the compound `c1ccc2cc3c(Nc4ccc(N5CCOCC5)cc4)ccnc3cc2c1`, the growth is 72.7% in the assay on K-562 leukemia; 98.1% in the assay with MALME-3M melanoma; 91.3% in the assay with MDA-MB-231 breast; 92% with RXF 393 renal; 87.6% in the assay on SF-268 CNS; 98% in the assay with SF-295 CNS. Also, the growth in the assay with SF-539 CNS is 92.4%; in the assay with UACC-257 melanoma, 108%; in the assay on M14 melanoma, 99.9%; in the assay on HCT-15 colon, 91.1%; in the assay with HT29 colon, 98.1%; with SNB-75 CNS, 101%. In addition, the growth in the assay with SNB-19 CNS was 94.3%; in the assay on U251 CNS it was 94.7%; in the assay on PC-3 prostate it was 81.8%; with SK-MEL-5 melanoma, 89.6%; with UACC-62 melanoma, 95.6%; in the assay on LOX IMVI melanoma it was 96.6%. Also, the growth in the assay with SK-MEL-28 melanoma is 111%; with SK-MEL-2 melanoma it was 101%.
For `O=C(NCc1ccccc1)C1CN(c2ccc(Cl)cc2)N(c2ccc(Cl)cc2)C1=O` (stereo not given), the growth is 35.1% in the assay with K-562 leukemia; 73.8% in the assay on MALME-3M melanoma; 91.3% in the assay on MDA-MB-231 breast; 81.1% in the assay on RXF 393 renal; 82.4% in the assay on SF-268 CNS; 76.3% in the assay with SF-295 CNS. Besides, the growth is 93.4% in the assay with SF-539 CNS; 79.4% with UACC-257 melanoma; 74.9% with M14 melanoma; 59.5% in the assay with HCT-15 colon; 48.8% with HT29 colon; 82.9% with SNB-75 CNS. For the same compound, the growth in the assay on SNB-19 CNS was 84.9%; in the assay on U251 CNS, 84.2%; with PC-3 prostate it was 67.9%; in the assay with SK-MEL-5 melanoma, 83.3%; in the assay with UACC-62 melanoma it was 58.7%; with LOX IMVI melanoma, 88.4%. The results for the growth in the assay on SK-MEL-28 melanoma and with SK-MEL-2 melanoma were 88.9% and 85.8%, respectively.
Regarding `Cc1cc(Br)c(N)c(Br)c1`, the growth in the assay with K-562 leukemia was 90%; in the assay with MALME-3M melanoma, 104%; in the assay with MDA-MB-231 breast, 103%; in the assay with RXF 393 renal it was 106%; with SF-268 CNS, 106%; in the assay with SF-295 CNS, 95.9%. Further, the growth is 95.5% in the assay on SF-539 CNS; 77.5% with UACC-257 melanoma; 89.3% in the assay on M14 melanoma; 96.1% in the assay with HCT-15 colon; 106% in the assay with HT29 colon; 84.3% with SNB-75 CNS. Besides, the growth was 103% in the assay on SNB-19 CNS; 96.4% in the assay with U251 CNS; 93% in the assay with PC-3 prostate; 102% with SK-MEL-5 melanoma; 98.6% in the assay with UACC-62 melanoma; 93.6% with LOX IMVI melanoma. In addition, the growth in the assay with SK-MEL-28 melanoma is 101%; with SK-MEL-2 melanoma, 110%.
Regarding `O=C(Cn1cc(COc2ncnc3c2cnn3-c2ccccc2)nn1)Nc1ccccn1`, the growth is 96.7% with K-562 leukemia; 94.5% in the assay on MALME-3M melanoma; 85.2% in the assay with MDA-MB-231 breast; 112% with RXF 393 renal; 92.9% in the assay on SF-268 CNS; 102% with SF-295 CNS. Further, the growth was 89.1% with SF-539 CNS; 98.4% with UACC-257 melanoma; 97.4% with M14 melanoma; 101% in the assay with HCT-15 colon; 110% in the assay on HT29 colon; 71.9% with SNB-75 CNS. The growth with SNB-19 CNS was 90.8%; in the assay with U251 CNS it was 95.7%; in the assay with PC-3 prostate it was 90.3%; with SK-MEL-5 melanoma, 92.3%; with UACC-62 melanoma, 80.8%; in the assay on LOX IMVI melanoma, 93.8%. The growth in the assay on SK-MEL-28 melanoma was 97.3%; with SK-MEL-2 melanoma, 101%.
For `COc1cccc(/C=C/C(=O)c2c(C)nc3ccccc3c2/C=C/c2ccccc2)c1OC`, the growth in the assay on K-562 leukemia was 9.13% (active); in the assay with MALME-3M melanoma, 69.1%; in the assay on MDA-MB-231 breast, 20.9%; with RXF 393 renal, 15.4%; with SF-268 CNS it was 38.8%; with SF-295 CNS, 46.5%. Moreover, the growth is 58.8% in the assay with SF-539 CNS; 46.1% with UACC-257 melanoma; 36.3% in the assay on M14 melanoma; 5.81% (active) in the assay on HCT-15 colon; 2.64% (active) with HT29 colon; 9.19% (active) in the assay with SNB-75 CNS. Also, the growth with SNB-19 CNS was 36.3%; with U251 CNS, 24%; in the assay with PC-3 prostate it was 43.3%; in the assay with SK-MEL-5 melanoma it was 32.3%; with UACC-62 melanoma, 28.5%; in the assay on LOX IMVI melanoma, -59.4% (active). The results for the growth in the assay on SK-MEL-28 melanoma and in the assay on SK-MEL-2 melanoma were 44.8% and 32.3%, respectively.
Consider `CC(=Nc1ccccc1)C1=C(O)C(Cc2ccc(F)cc2)NC1=O` (stereo not given), for which the growth in the assay on K-562 leukemia was 12.3%; in the assay with MALME-3M melanoma, 24.2%; with MDA-MB-231 breast, 69.7%; in the assay on RXF 393 renal it was 15.2%; in the assay with SF-268 CNS it was 54.9%; with SF-295 CNS, 8.24% (active). The growth with SF-539 CNS was 18.7%; in the assay on UACC-257 melanoma, 38.8%; in the assay with M14 melanoma, 12.8%; in the assay with HCT-15 colon, 23.3%; in the assay with HT29 colon, 2.78% (active); with SNB-75 CNS, 17.9%. Further, the growth in the assay on SNB-19 CNS was 42.4%; in the assay with U251 CNS, 28.2%; in the assay with PC-3 prostate, 18.3%; in the assay on SK-MEL-5 melanoma, 25.1%; with UACC-62 melanoma, 23.5%; in the assay with LOX IMVI melanoma it was 36.2%. The growth in the assay with SK-MEL-28 melanoma is 45.3%; with SK-MEL-2 melanoma it was 17.6%.
In the case of `COc1cc(C(C)n2cc(-c3ccccc3)nn2)ccc1OC1CCCCC1` (stereo not given), the growth with K-562 leukemia is 25.9%; in the assay on MALME-3M melanoma, 87.7%; in the assay with MDA-MB-231 breast, 77.9%; with RXF 393 renal, 98%; with SF-268 CNS, 78.2%; in the assay with SF-295 CNS, 41.2%. The growth with SF-539 CNS was 65%; with UACC-257 melanoma it was 52.1%; in the assay on M14 melanoma it was 79.1%; in the assay on HCT-15 colon, 61.2%; with HT29 colon, 82.3%; with SNB-75 CNS, 68.1%. In addition, the growth with SNB-19 CNS was 68.7%; in the assay with U251 CNS, 81%; in the assay on PC-3 prostate, 69.6%; in the assay with SK-MEL-5 melanoma, 29.9%; in the assay on UACC-62 melanoma, 55.7%; with LOX IMVI melanoma, 63.1%. The growth with SK-MEL-28 melanoma is 95.1%; in the assay with SK-MEL-2 melanoma, 92.8%.
In the case of `CCOC(=O)c1sc(-c2ccc(OS(=O)(=O)c3cccs3)c(C=O)c2)nc1C`, the growth with K-562 leukemia was 4.3% (active); in the assay with MALME-3M melanoma it was -5.26% (active); in the assay with MDA-MB-231 breast it was -16.8% (active); in the assay with RXF 393 renal, 19%; in the assay on SF-268 CNS, 9.2% (active); with SF-295 CNS it was -8.21% (active). For the same compound, the growth was -26.2% (active) with SF-539 CNS; 32.1% in the assay with UACC-257 melanoma; -17.6% (active) in the assay with M14 melanoma; 1.42% (active) in the assay on HCT-15 colon; 1.93% (active) in the assay on HT29 colon; 4.62% (active) with SNB-75 CNS. Also, the growth in the assay on SNB-19 CNS is 5.38% (active); with U251 CNS, 2.52% (active); with PC-3 prostate it was 11.1%; with SK-MEL-5 melanoma, -88.9% (active); in the assay on UACC-62 melanoma, 2.43% (active); in the assay on LOX IMVI melanoma it was -48.2% (active). Besides, the growth with SK-MEL-28 melanoma was 27.4%; with SK-MEL-2 melanoma, 28.6%.
